Compound activity as filed in PubChem.
Most compounds without a hit are left out; they make up all but 19% or so of the library.
Pf growth 96h – P. falciparum growth inhibition at 96 hours. P. falciparum luciferase reporter growth, 96 h. Potency, µM (series often up to 28.7 µM), usual class: inhibitors. 6.9% of 320,000 active
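P. falciparum expressing integrated firefly luciferase, in erythrocytes at 2% hematocrit, 0.05% parasitemia, incubated with compounds 96 h at 37 C, 5% CO2. Growth inhibition read as loss of luminescence; two-generation exposure targets delayed-death apicoplast inhibitors.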
Shiga toxin inh – Shiga toxin inhibition; Vero cells, Shiga toxin protein synthesis inhibition reporter; inhibition, % at 38.7 µM; 9.2% of 290,000 active; AID 2315; in the data active = inhibition mostly above about 28%, no sharp cut-off; inactive = mostly below about 43%
Marburg entry inh – blocks Marburg virus binding to or entry into cells; 1.8% of 300,000 active; AID 540276; Marburg virus pseudotyped entry inhibition, cell reporter; Potency, µM (highest dose often 37.8 µM), actives largely listed as inhibitors; calls by dose curve; tested in HEK293 cells
Pf growth 48h – P. falciparum growth inhibition at 48 hours (one generation) | P. falciparum luciferase growth in erythrocytes, 48 h | Potency, µM (titrated, usually from 28.7 µM), actives largely listed as inhibitors | 5.9% of 310,000 active | AID 504832
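Parasite viability was followed by luminescence of a genomically integrated firefly luciferase. Cultures held 0.1% parasitemia at 2% hematocrit (final), incubated under 5% CO2 at 37 C.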
Cycloheximide cs – counter-screen for Shiga toxin inhibitors: cycloheximide protein synthesis inhibition. AID 2314. 12% of 300,000 active. max response, %. cell reporter, cycloheximide protein synthesis inhibition counterscreen; in the data active = max response mostly above about 13%, no sharp cut-off; inactive = mostly below about 14%; also: read at 38.3 µM for the half of the compounds with a filed dose
Lassa entry inh – inhibitors of Lassa virus binding or cell entry | Lassa virus pseudotype entry inhibition, cell reporter | Potency, µM (top dose mostly 37.9 µM), most hits filed as inhibitors | 1.2% of 300,000 active; calls by dose curve; tested in HEK293 cells; also: nearly all actives have a fitted effect of over 50% in size
Large screens that a line does not name were inactive. Unless noted, calls follow the shape of the dose curve; as a rule, active = well fitted inhibition curve with a large enough effect; inconclusive = small, poorly fitted or top-dose-only effect, or another doubt; inactive = no such curve, though single readings can be large or run the other way.

Cn1c(-c2nonc2N)nc2ccccc21	Pf growth 96h 10µM (no result: Marburg entry inh, Lassa entry inh)
CCn1nnnc1SCC(=O)c1ccc(C)cc1	Shiga toxin inh 121, Cycloheximide cs 38
CCOC(=O)c1ccc(Nc2nc3ccccc3nc2NS(=O)(=O)c2ccc(Cl)cc2)cc1	none (no result: Pf growth 96h, Shiga toxin inh, Marburg entry inh, Pf growth 48h, Cycloheximide cs)
Cc1[nH]c(=O)[nH]c(=O)c1NC(=O)c1sc2nc3c(C)cccc3cc2c1N	Pf growth 96h 4.7µM
COc1cccc(OCCN2CCN(c3ncnc4c3cnn4-c3ccccc3)CC2)c1	Pf growth 96h 9.3µM, Marburg entry inh inconclusive, Pf growth 48h 12µM, Cycloheximide cs 18
Cc1ncc(CO)c(/C=N/NC(=O)c2ccccc2Br)c1O	Pf growth 96h inconclusive, Marburg entry inh inconclusive
CC1CCN(C(=O)CSc2nc3ncccc3[nH]2)CC1	Cycloheximide cs 20.3 (no result: Marburg entry inh, Lassa entry inh)
C=CCSc1nc2c(c(=O)[nH]1)C(c1ccccc1)C(C#N)=C(N)O2 (configuration not stated)	none (no result: Marburg entry inh, Lassa entry inh)
COc1ccc(NC(=O)Nc2nc3ccccc3s2)cc1	Pf growth 96h inconclusive, Shiga toxin inh 114, Marburg entry inh inconclusive, Cycloheximide cs 44
COc1ccccc1C1C([N+](=O)[O-])=C(N)Oc2c1c(=O)oc1ccccc21 (configuration not stated)	none
O=C(CSc1nc2cc(Cl)ccc2o1)Nc1ccc(N2CCOCC2)cc1	Pf growth 96h inconclusive, Shiga toxin inh 72, Marburg entry inh inconclusive, Cycloheximide cs 31
COc1cc(C2CC(=O)c3c([nH]c(C(=O)OCc4ccc(C)cc4)c3C)C2)cc(OC)c1OC (configuration not stated)	Marburg entry inh inconclusive (no result: Pf growth 96h, Shiga toxin inh, Pf growth 48h, Cycloheximide cs)
CCOc1nc(-c2ccc(OC)cc2)ccc1-c1noc(-c2ccncc2)n1	Pf growth 96h inconclusive, Pf growth 48h inconclusive
CC[n+]1c(/C=C2/C=C(C)CC(C)C2)sc2ccccc21 (configuration not stated)	Pf growth 96h inconclusive, Marburg entry inh inconclusive, Pf growth 48h inconclusive, Lassa entry inh inconclusive
COc1ccc(N(CC(=O)NC2CC3CCC2C3)S(=O)(=O)c2ccccc2)cc1OC (configuration not stated)	Marburg entry inh inconclusive, Lassa entry inh 8.91µM
Oc1c(C(Nc2cccc(C(F)(F)F)c2)c2ccncc2)ccc2cccnc12 (configuration not stated)	Pf growth 96h inconclusive, Marburg entry inh inconclusive, Pf growth 48h 1.9µM, Lassa entry inh inconclusive
O=C(c1cc(-c2ccco2)nc2ccccc12)N1CCN(c2ccc(F)cc2)CC1	Pf growth 96h 13µM, Shiga toxin inh 78, Marburg entry inh inconclusive, Pf growth 48h inconclusive, Cycloheximide cs 33, Lassa entry inh inconclusive
COC(=O)c1ccc(S(=O)(=O)N2CCc3ccccc32)cc1	Pf growth 96h 9.3µM, Marburg entry inh 2.5µM, Lassa entry inh inconclusive
COc1cc(NC(C)CCCN)c2ncccc2c1 (configuration not stated)	Pf growth 96h 0.33µM, Pf growth 48h 0.41µM (no result: Shiga toxin inh, Marburg entry inh, Cycloheximide cs, Lassa entry inh)
COCCN(C(=O)CCCC(=O)Nc1ccccn1)C(C(=O)NC1CCCCC1)c1ccc(C)cc1 (configuration not stated)	none
CCc1ccc(OCCOC(=O)Nc2ccccc2)cc1	Pf growth 96h inconclusive (no result: Marburg entry inh, Lassa entry inh)
O=C(Nc1cccc2ccccc12)N1CC=C(c2ccccc2)CC1	Pf growth 96h 0.1µM, Marburg entry inh inconclusive (no result: Pf growth 48h)
Cc1ccc(OCC(=O)Oc2c(C)cccc2C)cc1	Pf growth 96h 0.33µM (no result: Marburg entry inh, Lassa entry inh)
O=C(/C=C/c1ccco1)Nc1scc(-c2ccccc2)c1C(=O)O	Marburg entry inh inconclusive, Pf growth 48h inconclusive, Cycloheximide cs 22, Lassa entry inh inconclusive
COC(=O)CCC(=O)OC1(C)C(=O)C=C2C=C(C3CC3)N(Cc3ccco3)C=C2C1=O (configuration not stated)	Pf growth 96h inconclusive, Pf growth 48h 12µM (no result: Lassa entry inh)
Cc1onc(-c2ccccc2)c1C(=O)OCC(=O)Nc1ccccc1	Pf growth 48h inconclusive (no result: Shiga toxin inh, Cycloheximide cs)
COC(=O)C1=C(O)/C(=C\c2cc(C)n(-c3ccc(F)cc3)c2C)N=C1C	Shiga toxin inh 75, Marburg entry inh inconclusive, Pf growth 48h inconclusive
COC(=O)c1cc(C(=O)Nc2cccc(C)n2)cc([N+](=O)[O-])c1	none
Cc1cc(C)c2cc(CN(CCO)C(=O)Nc3ccc(Cl)cc3)c(=O)[nH]c2c1	Pf growth 96h inconclusive, Marburg entry inh 11µM, Pf growth 48h 9.3µM, Lassa entry inh inconclusive
COC(=O)c1nn2c(C(F)(F)F)cc(-c3ccc(Br)o3)nc2c1Br	none (no result: Pf growth 96h)
CCCOc1ccc(-c2nc(C#N)c(N3CCN(C)CC3)o2)cc1	Pf growth 96h inconclusive
O=C(CN1CCCCC1)NNC(=O)c1cccc(Br)c1	none
Cc1ccc(/C=N/NC(=O)c2nnn(-c3nonc3N)c2-c2ccc3c(c2)OCO3)s1	Pf growth 96h inconclusive, Pf growth 48h 0.26µM (no result: Marburg entry inh, Lassa entry inh)
COc1ccc(C2CC(c3c(-c4ccccc4)c4cc(Cl)ccc4[nH]c3=O)=NN2S(C)(=O)=O)cc1 (configuration not stated)	Marburg entry inh inconclusive, Pf growth 48h inconclusive, Lassa entry inh inconclusive (no result: Pf growth 96h)
CCOC(=O)c1c(NC(=O)CC(C)C)sc(C(C)=O)c1C	Pf growth 96h inconclusive, Pf growth 48h inconclusive
COc1ccc(/C=C2\SC(=O)N(CCNC(=O)C3CSC4(C)CCC(=O)N34)C2=O)cc1 (configuration not stated)	Pf growth 96h inconclusive, Pf growth 48h inconclusive (no result: Shiga toxin inh, Cycloheximide cs)
COc1cc(C(=O)NC(=S)N(CCC#N)Cc2cccnc2)cc(OC)c1OC	none (no result: Pf growth 96h, Shiga toxin inh, Pf growth 48h, Cycloheximide cs)
CC1Cc2ccccc2N1C(=O)CN1CCc2ccccc2C1 (configuration not stated)	Pf growth 96h inconclusive, Pf growth 48h inconclusive
COc1ccc(/C=N/NC(=O)CCn2cnc3ccccc32)cc1	none
COc1ccc(C2=CC(c3ccc(Cl)cc3)n3cnnc3N2)cc1OC (configuration not stated)	Marburg entry inh inconclusive, Pf growth 48h 10µM, Lassa entry inh inconclusive (no result: Pf growth 96h)
Oc1cccc(/C=N/N=C/c2cccc(O)c2O)c1O	Pf growth 96h inconclusive, Marburg entry inh inconclusive, Pf growth 48h 13µM, Cycloheximide cs 30, Lassa entry inh 11µM
Cc1ccc(NC(=O)CSc2nnc(C3COc4ccccc4O3)o2)c(Cl)c1 (configuration not stated)	none
COCCCNC(=O)CSc1nc2c(sc3ccccc32)c(=O)n1CCc1ccccc1	none (no result: Pf growth 96h, Shiga toxin inh, Marburg entry inh, Pf growth 48h, Cycloheximide cs)
COc1ccccc1NC(=O)c1cc(S(=O)(=O)N2CCCCCC2)ccc1F	Pf growth 96h inconclusive, Pf growth 48h inconclusive, Lassa entry inh inconclusive
CCN1/C(=C/C(=O)c2ccco2)Sc2ccccc21	Cycloheximide cs 24
CC(=O)c1c(C)[nH]c(C(=O)OCCOc2ccccc2)c1C	Shiga toxin inh 47, Marburg entry inh inconclusive, Lassa entry inh inconclusive
COc1cc(C(=O)NCC2CCCO2)ccc1OCc1c(C)noc1C (configuration not stated)	none (no result: Pf growth 96h)
COC(CNC(=O)c1ccc2c(c1)ncn2-c1ccc(F)c(F)c1)OC	none
CCOc1ccc(Nc2nc(N3CCCC3)nc(N3CCN(c4ccc(OC)cc4)CC3)n2)cc1	Pf growth 48h inconclusive
COc1ccc(-n2c(Cn3c(=O)sc4ccccc43)nnc2SC)cc1	Pf growth 96h 1.9µM (no result: Marburg entry inh, Lassa entry inh)
CN1C(=O)C(C)(C)c2cc(S(=O)(=O)N3CCC(C(=O)NCc4ccc(Cl)cc4)CC3)ccc21	Pf growth 96h inconclusive, Pf growth 48h inconclusive (no result: Marburg entry inh, Lassa entry inh)
Cn1c(SCC(=O)Nc2cccc3ccccc23)nc(O)cc1=O	Pf growth 96h inconclusive, Pf growth 48h 10µM
CCOc1ncccc1C(=O)OCC(=O)Nc1ccc(C(N)=O)cc1	none (no result: Marburg entry inh, Lassa entry inh)
COc1ccccc1N=Nc1ccc(O)c2ncccc12	Shiga toxin inh 90, Pf growth 48h 2.9µM, Cycloheximide cs 62 (no result: Marburg entry inh, Lassa entry inh)
O=C(CSc1ccccc1)Nc1ccncc1	Cycloheximide cs 12
